Test results from PubChem BioAssay AID588783 (NMMLSC, 2011).
Potency and affinity values are given separately.

test system: beta-arrestin 1 peptide binding to AP-2 beta2-adaptin appendage (human); test: inhibitors of arrestin peptide binding to AP2, dose response, biochemical, cherry pick 1, beta2-adaptin appendage, flow cytometry (AID 588783); settings: Bead flow cytometry, FITC-arrestin peptide binding GST-AP2; at 9.12 µM; stronger effect = higher value;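 active = inhibition of specific binding of 40% or more; inactive = inhibition of specific binding below 40%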

Inhibition of specific binding, inactive:
COc1cc(C2Nc3cccc4cccc(c34)N2)cc(OC)c1O 12%, CN1c2ccccc2N(C)C1(C)c1ccccc1 3%, Nc1c(C(=O)NC2CC2)sc2nc3c(c(-c4ccco4)c12)CC/C3=C/c1ccco1 22%, Cc1nn(-c2ccccn2)c2c1C(c1ccsc1)C1=C(CCCC1=O)N2 (stereo unspecified) 12%, COC(=O)c1ccccc1N/C=C1\CCc2c(c(C)nn2-c2ccccn2)C1=O 7%, O=C(NCC1COc2ccccc2O1)c1ccc(NC(=O)C(c2ccccc2)c2ccccc2)cc1 (stereo unspecified) 7%
